Experimental data published in the supplement of paper PMC6555819.

test system: VDR:RXRa (NR concentration 270 nM, RXRa partner concentration 90 nM); assay: PBM binding z-score (relative to random genomic background probes); higher = stronger binding; sequences stand for … in GC…GCGATTGACAGCGTAGAATGAAGG
Procedure: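 Protein-binding microarray (Agilent 4x180K custom design, double-stranded 60-nt probes: 5' GC cap, 34-nt variable region, 24-nt constant primer region; full probe sequence given). Purified or IVT nuclear receptor:RXRα heterodimers (3:1 NR:RXRα, mostly 270:90 nM) or homodimers were incubated for 1 h in PBS with 2% milk and no ligand, then detected with Alexa488 antibodies. Fluorescence from o1-orientation probes (~5 replicates averaged) was converted to z-scores against 500 random hg19 background probes. Variable regions are seed direct-repeat (DR0–DR5) sites, all their single-nucleotide variants and half-site ablations.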

First: TCTATTACTTGAAGGGCAACCGACGAGTCCGTTT
Second: CCTATTGGGCCATTCAGAGGTCATTGATCATATG
The PBM binding z-score of the first is lower: 1.28 for the first, 3.98 for the second.

Compared with CCTACTGGGCCATCAGGTCATGGATATCAACGTT, TCATATAGGTAAACAGGTGTAAGTCCGTAAGTTA is higher in PBM binding z-score: 1.54 for the first, 1.6 for the second.

Going from AGCTCTAGGTAACAAGTTCAGTGAAAGAGAGGAC to GGAACGAGGGCAAAGTTGTTAGCATCTGTCGACG, the PBM binding z-score falls from 1.94 to 1.09.

First: CGTCCAAGGTCAAAGGTCAGTGACGAGATGACGG
Second: ACAGGCAGGTGATGAAGGTAACTCAGGCTATCAT
The PBM binding z-score of the first is higher: 6.67 for the first, -0.0607 for the second.

Going from ACAATGAGGTTAAGATCAGGGAAACAGAATACAT to CCTGCTAGGTCATGGTCAGCTATTCTACAGTATG, the PBM binding z-score rises from 1.3 to 1.52.

Compared with TCATATAGGTAAACAGGTGCAAGTCCGTAAGTTA, AGAATGAGGTTACCAAAGATTAGGGAAACGCTTG is lower in PBM binding z-score: 3.49 for the first, 1.05 for the second.

Going from GGTTACGGGTCAAAGGTTATAGCATGAATAGAAT to TCTTGTAGATCAACGGTTAAGAAAGCCGAAGCCT, the PBM binding z-score falls from 5.46 to 0.234.

Compared with TCTTGTAGATCAAGCAGCTTAAGAAAGCCTGAGT, TGTCAAAGTTCAAAGGTAACGTGAGTATCCACAC is higher in PBM binding z-score: 0.0668 for the first, 5.2 for the second.

Compared with ATCGAAAGGTCGAAGGTGAGTTTACCCACCCGAA, TCTTGTAGCTCAGCAGGTTAAGAAAGCTGGCCAA is lower in PBM binding z-score: 4.33 for the first, -0.236 for the second.

Going from CCTGCTAGATCAATGGTCAGCTAAAGCAGCTCGC to AGTCAAAGTTCATCTAGGGAACGTAAGATATGCT, the PBM binding z-score rises from -0.615 to 4.73.

First: GCTTGTAGATCAAGGTTAAGAGAGACTAAGCTAA
Second: ACAGACAGGAGAGTGAAGGTAACTCAGCTGGACG
The PBM binding z-score of the first is higher: -0.00778 for the first, -0.068 for the second.

First: CCGACTGGGGCAAAGGTTACTATACTCAGTACGA
Second: TCTCGGAGGACACGAAGGTAAGAGCTTTCCAGAG
The PBM binding z-score of the first is higher: 1.12 for the first, -0.386 for the second.

Going from CGTCCAAGGTCAAGGTCAGTTAAAGAGACTCGAA to TCCAGTTGGTCAAAGGTCACACACTCGAAATGCG, the PBM binding z-score rises from 4.83 to 5.31.

First: TCGAGTAGGTTACCAGTGGGGCATTCAGCTTTCT
Second: ATCTCTAGGTAAAGAAAGTTCAGTGAATGCAAAT
The PBM binding z-score of the first is lower: 0.134 for the first, 2.17 for the second.

First: TCTTGTAGATCAACTGGAGGTTAAGAAAGATCGA
Second: ATCGAAAGGTCGACGAGGTGAGTATTCACCGTTT
The PBM binding z-score of the first is lower: 0.589 for the first, 5.38 for the second.

Going from TCTTGTAGATTAAGCAGGTTAAGAAAGCCTGAGT to TGTAGCAGGCCAGAGGGTCACTCAAGAGGTACGG, the PBM binding z-score rises from 0.313 to 1.46.

First: CCTTACTGGTCAAGGTTATAGCACGGGTGGTACG
Second: AGAATGAGGTTATACGTAGATCACGGAAGAAAGT
The PBM binding z-score of the first is lower: 0.737 for the first, 1.61 for the second.

First: GCTGCTAGGTCAACTGATGGTCAGCGAAAGCTCG
Second: ACTACTAGTTGAGACGAGGGCAACCGATAGGTTG
The PBM binding z-score of the first is higher: 1.73 for the first, 0.46 for the second.

Compared with CGACCAAGGTGAACAAGGTCGTTGATTACTATTC, TCATATAAGTAAAAGGTGAAAGTCGGTGTGGTAA is lower in PBM binding z-score: 6.02 for the first, 1.24 for the second.

First: ATACCAAGGTGATCGTGAGGTCGTAGATACTAAC
Second: ATACCAAGGTGCTCGTGAGGTCGTTGATACTAAC
The PBM binding z-score of the first is higher: 2.42 for the first, 2.34 for the second.
